Source: PubChem BioAssay
Compounds with a hit are over-represented: about 3.3% of the library has one in this group of screens.
697 NFkB inh: lowers PMA/ionomycin-induced NF-kB signal in 697 B cells. inhibition, % at 4 µM. 697 B-cell NF-kB luciferase reporter, 16 h. 0.33% of 330,000 active. AID 435022; in the data active = inhibition above about 35%
SMARCA2 act: increases SMARCA2 function in MMTV reporter cells; MG213 cells, MMTV-luciferase reporter, dexamethasone, overnight; activation, % at 9.1 µM; 1% of 370,000 active; AID 652017; in the data active = activation above about 7.8%;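 also: 0% = vehicle wells and 100% = reference activator wells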
esBAF inh: inhibitors of esBAF chromatin remodeling in mouse ES cells | Bmi1-luciferase knock-in reporter, 24 h; 100% = twice the neutral-well signal | reporter increase, % at 12.5 µM | 2% of 350,000 active | AID 602393; in the data active = activation above about 40%; inconclusive = no clear call, values can overlap the other calls;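 also: 0% = median of the plate's neutral control wells and 100% = double that signal; a rise in the Bmi1 reporter signal indicates esBAF inhibition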
Gli-Sufu block: blocks Gli-Sufu signaling in a luciferase reporter. inhibition, % at 5 µM. 0.74% of 340,000 active. Sufu-KO-LIGHT fibroblasts, Gli luciferase reporter luminescence;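 active = inhibition above about 55%, limit read from the data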;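 also: 0% = DMSO-treated cells and 100% = wells with medium but no cells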
Jurkat NFkB inh: lowers PMA/ionomycin-induced NF-kB signal in Jurkat cells. inhibition, % at 4 µM. PMA/ionomycin-induced NF-kB luciferase reporter, luminescence. AID 435003. 0.53% of 330,000 active; in the data active = inhibition above about 50%
* marks the source's active call; other numbers are inactive results; ? = inconclusive; . = no result shown.

SMILES	697 NFkB inh	SMARCA2 act	esBAF inh	Gli-Sufu block	Jurkat NFkB inh
O=C(Nc1ccc2c(c1)oc1ccccc12)c1ccc(Br)o1	-57	5	83*	-49	-71
O=C(COC(=O)Cn1cnc2ccccc21)Nc1cc2c(cc1Cl)C(=O)c1ccccc1C2=O	-40	5	52*	-76	-95
Cc1ccccc1C(=O)Oc1ccc2ccc(O)cc2c1	-68	6	62*	-23	-125
O=C(c1ccccc1)c1ccc2cc(O)ccc2c1	-35	1	55*	-25	-30
CCOc1cc(/C=N/NC(=O)c2ccc(=O)n(C)c2)ccc1O	5	-1	.	1	7
Cc1ccc(CN2CCNC(=O)C2CC(=O)N(C)CCc2ccccc2)cc1 (stereo not given)	18	2	-2	22	2
Cc1ccnc(NC(=O)CCNC(=O)c2ccccc2Cl)c1	5	2	46*	-12	-25
COc1cccc(-c2ccc3c(c2)[C@H]2[C@H](CCN2C(=O)c2ccc(F)cc2)[C@H](CO)N3)c1	.	.	4	.	.
CCC(NC(=O)c1cc(COc2ccc(Cl)cc2OC)on1)c1ccncc1 (stereo not given)	-57	5	68*	-50	-79
c1ccc2c(c1)Cn1c-2nc2ccccc21	-107	5	28	-92	-93
O=c1/c(=C\c2cccnc2)sc2nc3ccccc3n12	.	.	66*	-33	.
C#CC[N+](CC)(CC)CC#Cc1ccccc1	5	-1	-6	5	14
CCc1ccc(CN(C)C(=O)c2cc(COc3ccc(OC)cc3Cl)on2)nc1	-67	2	46*	-41	-46
COc1ccc(S(=O)(=O)N[C@@H]2CC[C@H](CCn3cc(C(C)C)nn3)O[C@H]2CO)cc1	.	.	-2	.	.
CO[C@H]1CN(C)C(=O)c2ccc(NC(=O)Nc3ccc(Cl)cc3)cc2OC[C@@H](C)NC[C@H]1C	.	.	-3	.	.
COc1ccc(C=C2C(=O)c3ccccc3C2=O)cc1O	15	0	-1	-3	17
CCN1/C(=C/c2cc[n+](CCCS(=O)(=O)[O-])c3ccccc23)Sc2ccccc21	14	1	.	2	1
CCCCCCCSc1ncnc2[nH]ncc12	.	-3	70*	-11	.
O=S(=O)(Cc1ccccc1)NCC[C@H]1CC[C@H](NS(=O)(=O)c2ccc(F)cc2)[C@@H](CO)O1	.	.	9	.	.
Cc1ccnc(NC(=O)CCC2CCCCC2)c1	16	5	49*	-33	-81
Cc1ccc(-c2cnn(-c3cccc(C(F)(F)F)c3)c2N)cc1	-81	2	87*	-69	-111
COc1cccc(Nc2nc(N)nc(-c3oc4ccccc4c3C)n2)c1	-110	5	51*	-67	33
Cc1cc(C(=O)Nc2ccc(S(=O)(=O)Nc3onc(C)c3C)cc2)c(C)o1	13	0	-14	1	-7
COc1ccc2oc(=O)c(C(=O)N3CCN(c4ccccc4C)CC3)cc2c1	-70	6	76*	.	-48
CC1CCN(C(=O)COC(=O)c2c[nH]c3ccccc23)CC1	-17	1	57*	-39	-39
SMILES	697 NFkB inh	SMARCA2 act	esBAF inh	Gli-Sufu block	Jurkat NFkB inh
C[C@H]1CN([C@@H](C)CO)C(=O)c2cc(NC(=O)CCC(F)(F)F)ccc2O[C@@H]1CN(C)C(=O)Nc1ccc2c(c1)OCO2	.	.	1	.	.
C/C(=N\Nc1ccc([N+](=O)[O-])cc1)c1ccc(N)cc1	.	4	-5	-32	.
CC(=O)c1ccc(NC(=O)C2(c3ccccc3)CCOCC2)cc1	-39	1	55*	-43	-29
CC(C)Nc1nc(Cl)nc(N(C#N)CN2C(=O)c3ccccc3C2=O)n1	16	14*	.	1	8
C/C(=N/O)c1cccc(N2Cc3ccccc3C2)c1	10	2	63*	-17	-25
CC(C)Cc1ccc(-c2cc3nc(NCCOc4ccccc4)ccn3n2)cc1	.	1	58*	.	.
Cc1cc(NC2CCCCC2)nc(N2CCOCC2)n1	-11	1	-1	-15	-11
Cc1nnc(SCc2ccc(F)cc2)s1	-54	5	53*	-21	-26
O=S(=O)(N[C@@H]1CC[C@@H](CCn2cc(-c3cccnc3)nn2)O[C@@H]1CO)c1ccc(F)cc1	.	.	-2	.	.
CC(C)(C)N1C(=O)c2ccc(C(=O)Nc3nccs3)cc2C1=O	-1	4	54*	-88	-14
COc1ccc(CCC(=O)N/N=C/c2ccc3c(c2)OCO3)cc1	-6	1	56*	-11	-12
Cc1ccc(NC(=O)c2sc(N)nc2C)cc1	-50	4	50*	-41	-70
CC(=O)Nc1cccc2c1Cc1ccccc1-2	-51	.	51*	-33	-39
CC(=O)CC(=O)Nc1ccc(Cl)cn1	3	-1	.	-7	0
C[C@@H]1CN([C@@H](C)CO)S(=O)(=O)c2ccc(-c3cccnc3)cc2O[C@@H]1CN(C)C(=O)NC1CCCC1	.	.	1	.	.
Cc1ccc(C(=O)OCC(=O)c2ccc[nH]2)s1	19	5	.	-8	-12
COc1cc(OC)c(C(=O)Nc2cccnc2)cc1OC	8	-1	-8	-3	7
N/C(=N\OC(=O)COc1ccc2ccccc2c1Br)c1ccccn1	-62	2	85*	-69	-61
O=C(N/N=C1\CCc2ccccc21)c1ccccc1Cl	-112	3	.	-55	-117
COc1ccc(S(=O)(=O)Nc2cccc3c2O[C@H](CN(C)C(=O)Nc2ccccc2)[C@@H](C)CN([C@@H](C)CO)C3=O)cc1	.	.	0	.	.
Cc1cc(C=C2C(=O)c3ccccc3C2=O)c(C)n1-c1ccccc1	-31	3	.	12	-9
CO[C@H]1CN(C)C(=O)c2ccc(NS(=O)(=O)c3ccc(Cl)cc3)cc2OC[C@H](C)N(C(=O)NC(C)C)C[C@H]1C	.	.	-2	.	.
Cc1ccc(NC(=O)c2c(Cl)n(C)c3ccccc23)cc1	-59	3	67*	-34	-23
CC(C)NC(=O)Nc1ccc2c(c1)C(=O)N([C@@H](C)CO)C[C@@H](C)[C@@H](CN(C)Cc1ccc3c(c1)OCO3)OCCCC[C@H](C)O2	.	.	1	.	.
Cc1ccc(S(=O)(=O)N(C)C[C@@H]2OCCCC[C@@H](C)Oc3ccc(NC(=O)Nc4ccc(C(F)(F)F)cc4)cc3C(=O)N([C@H](C)CO)C[C@@H]2C)cc1	.	.	9	.	.
Clc1ccc(OCc2cn3cccnc3n2)c2ncccc12	.	0	57*	-28	.
N#CC(C#N)=C1C=CC=CN1/C(=C\c1ccco1)C(=O)c1ccccc1	.	-11	.	38	.
Fc1ccc(-c2cn3ccccc3n2)cc1	-164	4	-27	-88	-110
O=C(Nc1ccc(NC(=O)c2cccs2)cc1)c1cccs1	-1	4	53*	-43	-82
COc1cc(/C=C/C(=O)OC2CC3CCC2(C)C3(C)C)ccc1O (stereo not given)	-54	2	47*	-12	-27
